HTT aggregate – reduces HttQ103-GFP aggregates in PC12 cells. PC12 HttQ103-GFP aggregates, Acumen cytometry, 40 h. Potency, µM (titrated, usually from 46.1 µM), for the others: top-dose activity change, negative = inhibition, usual class: inhibitors. 1.1% of 220,000 active. AID 1688; further: potency means the concentration at half of the fitted maximal effect; on the % scale 0 is the no-effect control and ±100 the full control effect; nearly all actives have a fitted effect of over 60% in size
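Steps: seed 1500 PC12 HTTQ103-GFP cells/well; add tebufenozide, 100 nM final; add compound titration; add ATPLite reagent; quantify GFP aggregates by laser scanning cytometry.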
PNC assembly inh – blocks assembly of the perinucleolar compartment; PC3M PTB-GFP, PNC prevalence imaging, 16 h; stronger effect = lower value; activity change (PNC), negative = inhibition, % at 10 µM; 3.1% of 140,000 active; AID 2417;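 active means readout at or below -70, meaning at least 70% loss of cells showing the perinucleolar compartment, a nuclear body marking cancer cells; inconclusive means readout between -30 and a set limit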;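 further: plate controls were DMSO wells for no effect and camptothecin positive control wells for full effect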
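Read-out is percentage of cells bearing a perinucleolar compartment, from automated 20x imaging of fixed, Hoechst-stained PC3M PTB-GFP cells. Cells were seeded 4 h, then exposed 16 h to compound (23 nl of library stock) in duplicate plates.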
HPGD block – blocks human HPGD enzyme activity | P15428 | purified HPGD, NADH fluorescence kinetic, PGE2 substrate | Potency, µM, for inactives: at the top dose activity change, negative = inhibition, actives largely listed as inhibitors | 4.3% of 150,000 active | AID 894; active means well fitted inhibition curve with a large enough effect, not every such curve was filed as active; inconclusive means small, poorly fitted or top-dose-only effect, or another doubt; inactive means no such curve, though single readings can be large or run the other way; further: potency means the concentration at half of the fitted maximal effect; on the % scale 0 is the no-effect control and ±100 the full control effect
Target sequence (P15428 whole entry, looked up): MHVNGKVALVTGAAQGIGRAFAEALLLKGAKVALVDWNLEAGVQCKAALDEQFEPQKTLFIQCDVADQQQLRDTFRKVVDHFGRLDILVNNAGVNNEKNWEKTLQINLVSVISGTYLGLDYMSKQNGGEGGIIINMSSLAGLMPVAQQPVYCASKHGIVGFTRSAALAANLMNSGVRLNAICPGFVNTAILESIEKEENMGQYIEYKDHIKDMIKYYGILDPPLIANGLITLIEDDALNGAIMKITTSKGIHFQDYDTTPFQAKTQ
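20 nM HPGD preincubated 15 min at room temperature with compound in 50 mM Tris-HCl pH 8, 0.01% Tween 20. Started with 1 mM NAD+ and 30 uM prostaglandin E2; NADH fluorescence (360/450 nm) read 5 times over 30-s intervals, last minus first.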
CBFb-RUNX1 inh – CBF-beta/RUNX1 interaction disruption | AlphaScreen CBFb-His/RUNX1-biotin binding, biochemical | Q01196+Q13951 | Potency, µM (series often up to 59.8 µM), inactives show at the top dose activity, negative = inhibition, actives largely listed as inhibitors | 230,000 tested, under 10 active; further: % of control where 0% means no effect
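Compounds were screened at multiple concentrations against a preformed CBF-beta(His)/RUNX1(biotin) complex (30 nM of each) for 15 min at room temperature, followed by 90 min with nickel and streptavidin beads and AlphaScreen reading.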
HTT cytoprotect – Huntington cell model cytoprotection by ATP luminescence; Potency, µM (series often up to 56.4 µM), for the others: cytoprotection (ATP increase), hits mostly activators; 0.14% of 230,000 active; PC12 HTT-Q103 induced, cytoprotection, ATP luminescence, 40 h; further: potency means the concentration at half of the fitted maximal effect; % of control where 0% means no effect; nearly all actives have a fitted effect of over 45% in size
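Readout: ATPlite luminescence (ATP level). Model: stable PC12, inducible Htt exon1 Q103-GFP. Inducer: tebufenozide, 100 nM final. Compounds: dose series. No G418 in medium.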
ALDH1A1 inh – inhibitors of human aldehyde dehydrogenase 1A1; Purified ALDH1A1, NADH fluorescence, propionaldehyde substrate; Potency, µM (top dose mostly 75.3 µM), for inactives: top-dose activity, negative = inhibition, hits mostly inhibitors; 7.3% of 220,000 active; active means well fitted inhibition curve with a large enough effect, not every such curve was filed as active; inconclusive means small, poorly fitted or top-dose-only effect, or another doubt; inactive means no such curve, though single readings can be large or run the other way;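 further: potency means the concentration at half of the fitted maximal effect; plate controls were no enzyme wells and a reference inhibitor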
* = called active by the depositor; [ ] = another dose, or the depositor's remark. In the library only some 11% were active in any assay of this set; here they are far more common. Unless noted, the call rests on the fitted dose curve; in most records, active means well fitted curve in the direction sought with a large enough effect; inconclusive means small, poorly fitted or top-dose-only effect, or another doubt; inactive means no such curve, though single readings can be large; an effect the other way counts as inactive or inconclusive.

For COc1ccc(C(=O)NCCN2C(=O)S/C(=C\c3cccnc3)C2=O)c(OC)c1OC the results were HTT aggregate 19%, PNC assembly inh -9, HPGD block -17%, CBFb-RUNX1 inh -10%, HTT cytoprotect 23%[10 µM] and ALDH1A1 inh 6%.
Cc1cnc(CNc2cc(-c3ccccc3C(F)(F)F)ncn2)cn1 was read as HTT cytoprotect -43% and ALDH1A1 inh -2%.
CCN(CC)Cc1c(C(=O)N2CCc3ccccc3C2)nc2ccc(Cl)cn12 was read as HTT aggregate 4%[9.22 µM], CBFb-RUNX1 inh -10%, HTT cytoprotect -7%[10 µM] and ALDH1A1 inh 13µM*.
Screening CC(=O)[C@]1(O)CCC2C3CC(C)C4=CC(=O)C=CC4(C)[C@@]3(F)C(O)C[C@]21C (some centres not stated) returned HPGD block -2%, CBFb-RUNX1 inh 6%, HTT cytoprotect -83% and ALDH1A1 inh -3%.
Cc1cccc(CNc2ncnc3ccc(-c4ccccc4CN(C)C)cc23)c1 was read as HPGD block inconclusive, HTT cytoprotect -18% and ALDH1A1 inh inconclusive.
Cc1ccc(SC2=C(Sc3ccc(C)cc3)C(=O)c3ccccc3C2=O)cc1 was read as HTT aggregate -12%[9.22 µM], CBFb-RUNX1 inh 0% and HTT cytoprotect -1%[10 µM].
`CC(=O)N1C(=O)/C(=C2\SC(=S)N(NS(=O)(=O)c3ccc(C)cc3)C2=O)c2ccccc21` gave HTT aggregate -5%[9.22 µM], CBFb-RUNX1 inh 2%, HTT cytoprotect 6%[10 µM] and ALDH1A1 inh 13µM*.
`COCCCNC(=S)NNC(=S)Nc1cccc(Cl)c1` gave HTT aggregate -6%[9.22 µM], CBFb-RUNX1 inh -14%, HTT cytoprotect -23%[10 µM] and ALDH1A1 inh 4.5µM*.
Screening CCC1=NN2C(=N)/C(=C\c3cccn3-c3cccc(Cl)c3)C(=O)N=C2S1 returned HTT aggregate 10%, CBFb-RUNX1 inh -28%, HTT cytoprotect -17% and ALDH1A1 inh 1.8µM*.
For Cc1noc(C)c1COC(=O)CCCOc1ccc(Cl)cc1Cl the results were HTT aggregate 9%, PNC assembly inh -26, HPGD block 18µM*, CBFb-RUNX1 inh inconclusive, HTT cytoprotect -3%[0.074 µM] and ALDH1A1 inh 14%.
Screening Cc1ccccc1NC(=S)NCCc1ccccc1 returned HTT aggregate 11%, PNC assembly inh inconclusive, HPGD block 25µM*, CBFb-RUNX1 inh -20%, HTT cytoprotect -36%[0.074 µM] and ALDH1A1 inh inconclusive.
For CCOC(=O)CC1C(=O)NCCN1C(=S)Nc1ccccc1 (configuration not stated) the results were HTT aggregate 9%, PNC assembly inh -91*, HPGD block -17%, CBFb-RUNX1 inh 15% and ALDH1A1 inh inconclusive.
For CCCCN=CC1=C(O)C(C(=O)OC)C(C)(C)CC1=O (configuration not stated) the results were HTT aggregate 13%, PNC assembly inh -86*, HPGD block -2%, CBFb-RUNX1 inh 6%, HTT cytoprotect 2%[1.9 µM] and ALDH1A1 inh -6%.
`CN1CCN(C(=O)C23CC4CC(C2)CC(c2ccccc2)(C4)C3)CC1` gave HTT aggregate -1%[9.22 µM], CBFb-RUNX1 inh -4%, HTT cytoprotect -8%[10 µM] and ALDH1A1 inh inconclusive.
COc1ccc(CC(=O)NCc2ccc3c(c2)OCO3)cc1 was read as HTT aggregate -14%, PNC assembly inh inconclusive, HPGD block -6%, CBFb-RUNX1 inh 1%, HTT cytoprotect -11%[10 µM] and ALDH1A1 inh inconclusive.
For COc1ccccc1-c1cncnc1N1CCN(C)CC1 the results were HTT cytoprotect inconclusive and ALDH1A1 inh 1%.

Bioassay records as filed in PubChem.
